Experiment [1] is described as follows: UKN2_HCS_IMR90_cell_viability: Viability Assessment in the University of Konstanz (UKN) Leist Lab Neural Crest Cell Migration Assay in human induced IMR90 Pluripotent Stem Cells (UKN2) (AID 2284233).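 Further: viability of neural crest cells differentiated from IMR90 iPSC measured by calcein-AM fluorescence imaging; cells exposed to compound for 24 h after a 24 h migration phase.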 The method, boiled down:
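Neural crest cells derived from IMR90 iPSC migrate into a stopper-free zone for 24 h in EGF/FGF medium, then are exposed to compound for 24 h. Viability assessed by calcein-AM and Hoechst staining with high-content imaging, fitted bidirectionally versus DMSO.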

A short description of experiment [2]: CCTE_Mundy_HCI_Cortical_NOG_NeuronCount: CCTE's Neurite Outgrowth Assay in rat cortical cells for Neuron Count, Mundy Lab (AID 2284236; active means hit-call score of the fitted dose curve at least 0.9, where 1 is the maximum;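 further: neurons counted by imaging betaIII-tubulin and Hoechst stained cortical cells; cells exposed to compound for about 48 hours before fixation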). The gist of the method: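 Read-out: neuron number by high-content imaging of betaIII-tubulin (Alexa Fluor-488) and Hoechst-labelled rat primary cortical cells.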
Experiment [3] is described as follows: CCTE_Mundy_HCI_Cortical_NOG_BPCount: CCTE's Neurite Outgrowth Assay in rat cortical cells for Branch Point Count, Mundy Lab (AID 2284237). The gist of the method: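 Measured 50.33 h after dosing, this morphology endpoint uses rat primary cortical cultures labelled for betaIII-tubulin. Branch points are quantified by high-content imaging, with DMSO as negative control and baseline.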

Experiment [4] in a line: CCTE_Mundy_HCI_hNP1_Casp3_7: CCTE's Caspase-Glo 3/7 Assay in human neuroprogenitor cells for Apoptosis, Mundy Lab (AID 2284240). The method, boiled down:
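Luminescent caspase-3/7 readout, 26.5 h post-dose, in human neural progenitor cells from WA09 embryonic stem cells. Cells grew 40–44 h at 37 °C, 5% CO2 before chemical addition. Activity analysed as signal increase over DMSO baseline.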

Experiment [5] can be described thus: CCTE_Mundy_HCI_hNP1_CellTiter: CCTE's Cell Titer-Glo 2 Assay in human neuroprogenitor cells for Viability, Mundy Lab (AID 2284241; active means hit-call score of the fitted dose curve at least 0.9, where 1 is the maximum). The method, boiled down: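 Viability read as luminescent ATP content (CellTiter-Glo, 30 min room temperature) twenty-four hours after dosing, relative to DMSO. Cells: WA09-derived hNP1 neuroprogenitors on poly-L-ornithine/laminin, plated 40 to 44 hours before chemical.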
Background: In ATP-based viability assays light output follows the ATP content of the culture.

Experiment [6] can be described thus: CCTE_Mundy_HCI_Cortical_Synap_Neur_Matur_NeuronCount: CCTE's Synaptogenesis and Neurite Maturation Assay in rat cortical cells for Neuron Count, Mundy Lab (AID 2284242; active means hit-call score of the fitted dose curve at least 0.9, where 1 is the maximum). The gist of the method:
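Neuron number was scored by automated high-content imaging of Hoechst- and MAP2-labelled rat primary cortical cells. Glial growth was arrested with AraC at DIV 5, compounds were applied from DIV 7, and cultures ended at DIV 12.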

A short description of experiment [7]: TAMU_HCS_1.5hr_SingleDonor1434_Cytotoxicity: Cytotoxicity Assessment using High-content Screening (HCS) Fluorescent Imaging for the Texas A&M University (TAMU) 1.5-hr Human Induced Pluripotent Stem Cell (iPSC)-derived Cardiotoxicity Assay (AID 2284234; active means hit-call score of the fitted dose curve at least 0.9, where 1 is the maximum). The method, boiled down:
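Human iPSC-derived cardiomyocytes dosed at 0.2, 1, 10, 100 uM final (0.5% DMSO) for 90 min at 37 C. Hoechst 33342-stained nuclei counted by 10x high-content imaging; POD is EC10, a 10% drop in total cell count versus DMSO.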

Experiment [8] in a line: TAMU_PeakParms_SingleDonor1434_QT: Texas A&M University (TAMU) 1.5-hr Human Induced Pluripotent Stem Cell (iPSC)-derived Cardiomyocytes Calcium (Ca+2) Flux Assay for Cardiotoxicity: QT (decay-rise ratio) (AID 2284235; active means hit-call score of the fitted dose curve at least 0.9, where 1 is the maximum). The method, boiled down: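 iPSC-derived cardiomyocytes (single donor 1434) dosed at 0.2, 1, 10, 100 uM final in 0.5% DMSO, 90 min at 37C. Ca2+ flux fluorescence decay/rise ratio; EC05 (5% increase versus DMSO) as POD, excluding beat-arrest and severe-notch data.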

Read-out in experiment [9]: Collagen I, COL1A1 (gene 1277)
The experiment in a line: BSK_MyoF_CollagenI: BioMAP Diversity Plus: MyoF Assay for Collagen I Biomarker Activity (AID 2284238). The following applies: primary human lung fibroblasts. The gist of the method: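 Collagen I levels measured by ELISA on human lung fibroblast cultures 24 h post-dosing, with curve fitting in the positive direction relative to DMSO; SRB staining of parallel wells marked cytotoxicity.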

Read-out in experiment [10]: Collagen III, COL3A1 (gene 1281)
The experiment is described as follows: BSK_MyoF_CollagenIII: BioMAP Diversity Plus: MyoF Assay for Collagen III Biomarker Activity (AID 2284239). The conditions noted are these: primary human lung fibroblasts. The gist of the method:
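Collagen III biomarker quantified by ELISA in human lung fibroblast cultures 24 h after dosing. Activity fitted in the positive direction against DMSO as baseline.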

The structures appear in SMILES notation. Several values for one entry are separate records, joined by “and”; a condition that tells them apart may be missing. Identical values can stand only once. Results filed as inconclusive are left out. Activity calls are given as the source filed them. How the source made its calls, unless noted: active means hit-call score of the fitted dose curve at least 0.9, where 1 is the maximum; inactive means score below 0.9.

As for `CC(CCl)OP(=O)(OC(C)CCl)OC(C)CCl` (stereo unspecified), the molecule was called inactive in experiment [1], in experiment [2], in experiment [3], in experiment [4], in experiment [5] and in experiment [6].

`OC[C@@H](O)[C@@H](O)[C@H](O)[C@@H](O)CO`: the call in experiment [7], in [8], in experiment [2], in experiment [4] and in [6] was inactive.

As for `OCC(F)(F)C(F)(F)C(F)(F)C(F)F`, the outcome in experiment [9], in [10], in experiment [4] and in experiment [5] was inactive.

Consider `FC(F)(F)C(F)(F)C(F)(F)CI`, for which the result in [9], in [10], in experiment [4] and in [5] was inactive.

As for `FC(F)(F)C(F)(F)C(F)(F)C(F)(F)C(F)(F)C(F)(F)C(F)(F)C(F)(F)CCS`, the result in experiment [9], in experiment [10], in [4] and in experiment [5] was inactive.

Regarding `O=C(O)C(F)(F)C(F)(F)C(F)(F)C(F)(F)C(F)(F)C(F)(F)C(F)(F)C(F)(F)Cl`, the half-maximal activity concentration (AC50) (commonly the midpoint of the concentration-response curve, whichever way the signal moves) in [9] is 19.3 µM (active); in experiment [10], 17.6 µM (active) and 18.3 µM (active). Moreover, the call in experiment [4] and in experiment [5] was inactive.

As to `Oc1ccc(Nc2ccccc2)cc1`, the outcome in experiment [9] was inactive. In addition, the AC50 in [10] was 16.2 µM (active).

In the case of `CC(=O)Nc1ccc(N=Nc2cc(C)ccc2O)cc1`, the result in experiment [9] and in [10] was inactive.

Take `C=CC(F)(F)C(F)(F)C(F)(F)C(F)(F)C(F)(F)C(F)(F)C(F)(F)C(F)(F)C=C`: the outcome in experiment [9] and in experiment [10] was inactive.

`C=CC(F)(F)C(F)(F)C(F)(F)C(F)(F)C(F)(F)C(F)(F)C(F)(F)C(F)(F)F`: the result in experiment [9] and in experiment [10] was inactive.

On to `OCCCC(F)(F)C(F)(F)C(F)(F)C(F)(F)C(F)(F)C(F)(F)C(F)(F)F`, for which the concentration at half-maximal activity (AC50) in experiment [9] is 49.1 µM (active) and 52.3 µM (active); in experiment [10], 46.9 µM (active) and 52.2 µM (active). For the same molecule, the call in experiment [4] and in [5] was inactive.

`FC(F)(F)C(F)(F)C(F)(F)C(F)(F)C(F)(F)CCI`: the result in experiment [9] and in [10] was inactive.

Values taken from PubChem BioAssay (EPA / NIEHS).
